Source: PubChem BioAssay
This is a sample that favours compounds with a hit; in the whole collection about 3.1% have one here.
HIF act = HIF pathway transcriptional activators, primary screen, cell-based, U2OS HRE-luciferase, luminescence; U2OS HRE-luciferase reporter; normalized: DMSO 0%, desferrioxamine 100%; activation, % at 7.5 µM (by protocol); 300,000 compounds, 0.32% hits;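 active = mean activation of at least 10% of the iron chelator positive control signal, with at least half of replicates also reaching 10%; inconclusive = mean and replicate majority disagree about reaching 10%; inactive = mean and most replicates under 10%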
HSF1 inhib = HSF1 inhibitors in luciferase reporter cells, primary screen, cell-based, NIH3T3, luminescence. activity change, negative = inhibition, % at 7.5 µM (by protocol). AID 2098, 2009. NIH3T3-HGL HSE-luciferase, MG132-induced, luminescence 8 h; stronger effect = lower value. 300,000 compounds, 0.77% hits;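 active = more than half of replicate wells show activity change below -50%, luminescence cut by over half; inconclusive = some wells, but at most half, below -50%; inactive = no replicate well below -50%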;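 note: luciferase reports HSF-1 transcriptional activity via heat shock element; 0% = median of DMSO wells and -100% = zero luminescence signal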
HSP90 refold inh = HSP90 inhibitors, primary screen, cell lysate, luminescence. Rabbit reticulocyte lysate, luciferase refolding luminescence, 3 h. 290,000 compounds, 0.91% hits. Heat shock protein HSP 90 (rabbit reticulocyte lysate; luciferase refolding). inhibition, % at 5.6 µM;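 active = inhibition above the screen-wide mean plus 3 SD, computed separately per campaign, cut at about 16% in these data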;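 note: 0% = DMSO wells and 100% = 60 µM geldanamycin wells; inhibitors lower the luminescence because luciferase stays unfolded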
HSF-1 act = HSF-1 activators, primary screen, NIH3T3-HGL cells, MG132 stress, luminescence, single point; activation, % at 9 µM; NIH3T3-HGL HSF-1 luciferase reporter, 8 h; 100% = twice DMSO control signal; AID 504408, 2011; 300,000 compounds, 1.7% hits;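 active = mean replicate activation of at least 50% with a set share of replicates each reaching 50%; inconclusive = only one of those two conditions met; inactive = mean below 50% and too few replicates reaching it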;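 note: 0% = median of the neutral control wells and 100% = twice that signal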
ARNT TACC3 PPI = disruptors of ARNT/TACC3 protein interaction, primary screen, biochemical, AlphaScreen, single concentration; 390,000 compounds, 0.66% hits; AlphaScreen His-ARNT PAS-B/GST-TACC3 binding, luminescence; TACC3 fragment carries E629A point mutation; Transforming acidic coiled-coil-containing protein 3 (Homo sapiens), Q9Y6A5; inhibition, % at 9.99 µM;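 active = mean inhibition of replicates at least 50% and at least half of replicates each reaching 50%; inconclusive = half or more replicates reach 50% but mean below 50%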;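 note: 0% = complete ARNT plus TACC3 wells and 100% = ARNT alone without TACC3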
HSP90 confirm = HSP90 inhibitors, confirmation, cell lysate, luminescence. 2,300 compounds, 64% hits. rabbit reticulocyte lysate, luciferase refolding luminescence, 3 h. shares compounds with HSP90 refold inh. inhibition, % at 5.9 µM; in the data active = inhibition above about 18%;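 note: 0% = vehicle wells and 100% = reference inhibitor wells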
FLuc counter = firefly luciferase inhibitors, HSP90 counter-screen, confirmation, artefact control for HSP90 inhibitor project, biochemical, luminescence, triplicate; shares compounds with HSP90 refold inh; purified native firefly luciferase; inhibition, % at 5.9 µM; 2,300 compounds, 48% hits;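 active = inhibition above the mean inhibition of all tested sample wells plus 3 SD, cut at about 10% in these data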;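 note: 0% = DMSO with luciferase and 100% = wells lacking luciferase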
Target sequence (P08659 whole entry, looked up): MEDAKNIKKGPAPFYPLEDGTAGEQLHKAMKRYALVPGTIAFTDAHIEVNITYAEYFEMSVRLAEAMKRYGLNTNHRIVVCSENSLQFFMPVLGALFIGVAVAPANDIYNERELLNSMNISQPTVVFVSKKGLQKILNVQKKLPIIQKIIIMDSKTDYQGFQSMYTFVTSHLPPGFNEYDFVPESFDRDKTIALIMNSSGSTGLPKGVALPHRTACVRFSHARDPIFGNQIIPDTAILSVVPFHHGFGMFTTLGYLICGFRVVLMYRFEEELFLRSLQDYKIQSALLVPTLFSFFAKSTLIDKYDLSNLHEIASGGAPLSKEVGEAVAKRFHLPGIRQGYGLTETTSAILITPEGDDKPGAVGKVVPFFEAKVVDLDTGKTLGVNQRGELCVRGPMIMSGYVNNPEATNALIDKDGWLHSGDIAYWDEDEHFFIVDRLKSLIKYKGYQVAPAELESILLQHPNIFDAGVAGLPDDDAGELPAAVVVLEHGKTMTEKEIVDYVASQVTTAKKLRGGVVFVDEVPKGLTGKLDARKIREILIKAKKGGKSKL
Numbers without * were called inactive; u = inconclusive; x = not tested or not shown.

SMILES	HIF act	HSF1 inhib	HSP90 refold inh	HSF-1 act	ARNT TACC3 PPI	HSP90 confirm	FLuc counter
c1ccc(NNC2=NCCS2)cc1	0	-6	19*	-7	3	14	-15
CCOc1ccc(N=C(NN)c2ccc3ccccc3n2)cc1	-2	-82*	28*	-84	-1	12	-4
NC(=O)Cc1ncc(C(F)(F)F)cc1Cl	0	-2	25*	0	x	-1	-5
c1ccc(-c2csc3ncnc(NCCCN4CCOCC4)c23)cc1	0	-5	-1	-17	x	x	x
CCOC(=O)c1c2c3c(cccc3n(C)c1=O)C(=O)c1ccccc1-2	0	7	44*	-4	10	2	-4
C[C@@H]1CN([C@H](C)CO)C(=O)c2cc(C#CC3(O)CCCC3)cnc2O[C@H]1CN(C)C(=O)C1CCOCC1	x	x	x	x	-3	x	x
Cn1ccc(C(=O)Nc2sc3c(c2C(N)=O)CCCCC3)n1	0	-10	19*	-7	-8	38*	19*
CCOc1c(Cl)cc(C(=O)Nc2cccc(C(=O)O)c2)cc1Cl	2	18	30*	41	-2	47*	9.8*
C=CCOc1cccc(/C=C2\C(=O)N(Cc3ccc(C)cc3)C(C)=C2C(=O)OC)c1	0	24	0	42	2	x	x
Clc1ccc2nc(-c3ccc4c(c3)OCO4)cn2c1	-5	7	24*	45	11	73*	71*
Cc1c(O)ccc(C(=O)CN2CCN(Cc3ccc4c(c3)OCO4)CC2)c1O	1	-7	84*	-18	5	-7	-11
CC1(C)C(C=C(Cl)Cl)C1C(=O)N(Cc1cccc(Cl)c1)C1CCS(=O)(=O)C1 (stereo not drawn)	0	16	17*	27	4	1	-10
CCN(CCCn1c(=S)[nH]c2ncccc2c1=O)c1ccccc1	-1	6	-1	21	31	x	x
O=C(O)c1ccc(N/N=C/c2cc3ccccc3nc2Cl)cc1	2	-7	28*	-6	17	6	-14
COc1ccc(CCNC(=O)COc2ncnc3ccccc23)cc1OC	0	-4	62*	-7	-3	-6	-11
O=C(Cc1coc2cc3c(cc12)CCC3)OCC(=O)N1CCCC1=O	-1	-47	27*	-49	-2	12	-19
CCOC(=O)N1CCC(N(CCN(C)C)C(=S)Nc2cccc(SC)c2)CC1	0	-19	3	-25	0	x	x
O=c1nc(N/N=C/c2c[nH]c3ccccc23)cn[nH]1	1	10	27*	21	14	30*	14*
CN(C)c1ccc(/C=N/NC(=O)c2ccc3c(c2)OCO3)cc1	2	9	-1	3	-11	x	x
CCOC(=O)N/N=C/c1c(C)nn(-c2cccc(C(F)(F)F)c2)c1Cl	0	-2	2	14	-5	x	x
Cc1cc(/C=C2\SC(=S)N(C)C2=O)c(C)n1-c1ccccc1O	2	-38	x	-47	7	x	x
CC(C)NC(=O)N[C@H]1C=C[C@H](CC(=O)N2CCCCC2)O[C@H]1CO	x	x	x	x	-18	x	x
CN(C)c1ccc(/C=C(\Cl)c2nc3ccccc3s2)cc1	x	x	49*	x	-1	71*	72*
COCC(=O)Nc1ccc2c(c1)C(=O)N(C)[C@H]1CC[C@H](CC(=O)NCc3ccc(OC)cc3)O[C@H]1CO2	x	x	x	x	-5	x	x
Cc1nonc1CN(C)C(=O)c1cc(COc2ccc(F)cc2Cl)on1	1	9	0	21	14	x	x
SMILES	HIF act	HSF1 inhib	HSP90 refold inh	HSF-1 act	ARNT TACC3 PPI	HSP90 confirm	FLuc counter
C[C@@H]1CN([C@H](C)CO)S(=O)(=O)c2ccc(-c3ccc(F)cc3)cc2O[C@H]1CN(C)C	x	x	x	x	4	x	x
Cc1ccn2cc(-c3ccc(Br)cc3)nc2c1	-1	-5	40*	11	-4	60*	62*
O=C(C[C@H]1C[C@@H]2c3cc(NC(=O)Nc4ccccc4)ccc3O[C@@H]2[C@H](CO)O1)NCC(F)(F)F	x	x	x	x	-14	x	x
COc1ccc(OC)c(Cc2nnc(CCC(=O)NC3C4CC5CC(C4)CC3C5)o2)c1 (stereo not drawn)	0	-6	18*	5	x	-7	-6
CC1CCN(S(=O)(=O)c2ccc3c(c2)N(CC(=O)NCCN2C(C)CCCC2C)C(=O)CS3)CC1 (stereo not drawn)	0	1	21*	9	2	-7	-12
COc1cc(C(=O)Cc2nc3ccccc3n2C)cc(OC)c1OC	0	2	3	22	-13	x	x
CCOc1ccc(-c2nc(CN(Cc3ccccc3)C[C@@H]3CCC(=O)N3)c(C)o2)cc1	2	-6	23*	-8	3	41*	-5
C[C@H](CO)N1C[C@H](C)[C@@H](CN(C)Cc2ccc(C(=O)O)cc2)OCCCC[C@H](C)Oc2ccc(NS(=O)(=O)c3cccs3)cc2C1=O	x	x	x	x	-17	x	x
CCCc1ccc(-c2ccc(F)c(N)c2)nc1	-2	1	53*	-5	5	77*	69*
CCOc1ccc(NC(=O)Nc2nnc(CC)s2)cc1	1	12	18*	15	-3	-2	-9
CC(C)NC(=O)N[C@H]1CC[C@@H](CC(=O)N2CCCCC2)O[C@H]1CO	x	x	x	x	0	x	x
Cc1ccc(S(=O)(=O)N(C)C[C@@H]2OCCCC[C@@H](C)Oc3ccc(NC(=O)Nc4ccccc4)cc3C(=O)N([C@@H](C)CO)C[C@@H]2C)cc1	x	x	x	x	13	x	x
CC(C)Oc1ccc(CCC(=O)NNC(=S)Nc2ccccc2)cc1	0	-9	18*	4	3	-6	-10
COc1ccc(NC(=O)N(C)C[C@H]2Oc3ccc(NC(=O)C4CC4)cc3CC(=O)N([C@H](C)CO)C[C@@H]2C)cc1	x	x	x	x	-4	x	x
C[C@@H]1CN([C@H](C)CO)S(=O)(=O)c2ccc(C3=CCCC3)cc2O[C@@H]1CN(C)Cc1cncnc1	x	x	x	x	-10	x	x
CCCOc1ccc(/C=N/NC(=S)Nc2ccccc2[N+](=O)[O-])c(O)c1	7	-90*	75*	-92	x	75*	21*
CCNC(=O)C[C@@H]1C=C[C@@H](NS(=O)(=O)c2ccc(C)cc2)[C@@H](CO)O1	x	x	x	x	-7	x	x
